An excerpt weighted towards active compounds, which were near 2.6% of everything screened.
KCNH2 3.1 inh – KCNH2 3.1 (human) potassium channel inhibition; U2OS KCNH2 3.1, thallium flux FluxOr; active compounds read low; activity change, % (tested at about 1.8 µM); 0.95% of 340,000 active; AID 720553;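 active means maximum activity change below -70%; inconclusive means maximum activity change from -70% to -50%; inactive means maximum activity change above -50%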;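 further: thallium influx rate constant from kinetic fluorescence after stimulation buffer; on the % scale 0 is the no-effect control and ±100 the full control effect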
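Kinetic fluorescence (2 min after stimulation buffer) measures Tl+ influx through KCNH2 3.1 expressed by viral transduction in U2OS cells; the rate constant is normalized against DMSO controls serving as positive and negative references.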
KCNH2 WT inh – KCNH2 (human, wildtype) channel inhibition | Q12809 | U2OS, BacMam KCNH2, thallium flux FluxOr; active compounds read low | activity change, % at 1.84 µM | 0.37% of 340,000 active | AID 720551;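 active means maximum activity change below -70%; inconclusive means maximum activity change between -70% and -50%; inactive means maximum activity change above -50%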; further: on the % scale 0 is the no-effect control and ±100 the full control effect
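U2OS cells transduced with wild-type KCNH2 virus are loaded with FluxOr dye for 45 min, and thallium flux is measured in kinetic reads before and after stimulation buffer. Rate constants are normalized to DMSO controls.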
ClpP mod – qHTS Assay for Activators of ClpP; Potency, µM (doses to about 57.5 µM), for the others: at the top dose activity change, negative = active; AID 651965, 2013; ATP-dependent Clp protease proteolytic subunit (Bacillus subtilis (strain 168)), P80244; purified B. subtilis ClpP, FRET peptide cleavage, 20 min; 1.9% of 340,000 active; active means well fitted falling curve with a large enough effect; inconclusive means small, poorly fitted or top-dose-only effect; inactive means no such curve, though single readings can be large or run the other way; further: potency means the concentration at half of the fitted maximal effect; the source files actives as falling curves though it sought activators and does not explain the sign; nearly all actives have a fitted effect of over 65% in size
Target sequence (P80244 whole entry, looked up): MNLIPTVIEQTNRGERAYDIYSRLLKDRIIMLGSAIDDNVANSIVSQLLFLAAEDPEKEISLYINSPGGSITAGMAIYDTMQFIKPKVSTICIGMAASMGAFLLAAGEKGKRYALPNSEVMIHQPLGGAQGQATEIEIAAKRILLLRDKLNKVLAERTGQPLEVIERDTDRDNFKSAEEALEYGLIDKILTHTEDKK
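FRET quenching reversal measured ClpP activation: 10 microg/mL B. subtilis ClpP at pH 8 with the FRET-FV decapeptide, read at 430 nm after 320 nm excitation. The 20-min minus 0-min signal was scaled between DMSO/no-enzyme wells and ADEP (5.8 microM final).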
TRPV1 potentiator – potentiators of human vanilloid receptor 1 (TRPV1); TRPV1-expressing cells, Fluo-8 calcium influx, capsaicin EC20 potentiation; Q8NER1; potentiation, % at 8.33 µM; AID 540277; 0.02% of 320,000 active; in the data active means potentiation above about 80%; inconclusive means between about 30% and that limit; further: 0% is about no effect
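Fluo-8 calcium influx in TRPV1-expressing cells, kinetic read (ex 480/em 520 nm). Compound added and read 3 min for agonist activity, followed by capsaicin at EC20 final and 2 min further read for enhancement.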
p53 reactivation – re-activators of mutant p53; H1299 p53-A138V BP100-luciferase reporter, luminescence, 24 h; Potency, µM (highest dose often 92.2 µM), for the others: at the top dose activity change, positive = activation, most hits filed as activators; 0.063% of 320,000 active; AID 504706; active means well fitted activation curve with a large enough effect; inconclusive means small, poorly fitted or top-dose-only effect; inactive means no such curve, though single readings can be large or run the other way; further: potency means the concentration at half of the fitted maximal effect; % of control where 0% means no effect; nearly all actives have a fitted effect of over 45% in size
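p53-null H1299 cells stably carrying temperature-sensitive p53-A138V and a BP100-luciferase reporter were pinned with compounds (4-point, 1:5 series) and held 24 hrs at 37 deg C. Luminescence was read 10 min after detection reagent.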
TRPV1 agonist – human TRPV1 agonism; TRPV1-expressing cells, Fluo-8 calcium influx, agonist mode; activation, % at 8.33 µM; 0.19% of 320,000 active; AID 540275; in the data active means activation above about 80%; inconclusive means between about 30% and that limit; further: 0% is about no effect
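Fluo-8 calcium influx in TRPV1-expressing cells, kinetic read (ex 480/em 520 nm). Compound added and read 3 min for agonist activity, followed by capsaicin at EC20 final and 2 min further read for enhancement.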
Starred values were filed as active, the others as inactive; ? = inconclusive; . = no result given; ! = repeats disagree.

SMILES | KCNH2 3.1 inh | KCNH2 WT inh | ClpP mod | TRPV1 potentiator | p53 reactivation | TRPV1 agonist
CN(/N=C/c1ccc2c(c1)OCO2)c1ccccc1 | -1 | -2 | 0% | -17 | 10µM* | 10
CCCCn1c(O)c(N=Nc2ccccc2O)c2ccccc21 | -8 | 0 | -10% | -12 | 40µM* | ?
COc1ccc(NS(=O)(=O)c2cc(NC(=O)/C=C/c3cccs3)ccc2N2CCOCC2)cc1 | -25 | 2 | 28µM* | -6 | -15% | -3
O=c1c2c(nc3cc(-c4cccc(F)c4)[nH]n13)CCC2 | 4 | 11 | . | -2 | 7% | 0
COc1ccc(NC(=O)CN(C)CC(=O)N(C)C2(C#N)CCC(C)CC2)cc1 (configuration not stated) | -2 | -3 | -2% | -3 | -3% | 4
CCc1sc(C(=O)Nc2cc(Cl)ccc2N2CCCCC2)cc1C | 9 | 0 | 22µM* | 10 | -1% | 3
COc1cccc(N2CCN(C(=O)Cn3c(-c4cccs4)cc4ccccc43)CC2)c1 | . | . | 16µM* | . | . | .
CC1(CCC(=O)N2CCCC(Nc3ccc(F)cc3)C2)CC1 (configuration not stated) | 3 | 5 | -8% | -21 | -10% | ?
COc1ccc(CCNCC(=O)Nc2ccc(C)c(Br)c2)cc1OC | -72* | 13 | . | -8 | . | 29
O=C(c1ccccc1)N1CCc2[nH]nc(-c3ccccc3)c2C1 | -94* | -14 | 2% | 2 | -10% | -2
Cc1ccc(S(=O)(=O)N2CCN(CC(=O)N/N=C\C(Cl)=C\c3ccccc3)CC2)cc1 | -197* | -130* | 0% | -2 | -6% | 12
Cc1ccnc2ccc(-c3nc4ccccc4o3)cc12 | 18 | -4 | 35µM*! | -4 | 26% | ?
CC1(C)Oc2ccc(NC(=O)C3COc4ccccc4O3)cc2O1 (configuration not stated) | -172* | -145* | 0% | 8 | ? | 2
CN(C)CCCNc1ncnc2sc(-c3ccccc3)cc12 | -89* | 17 | 4% | -2 | -7% | 0
O=C(COc1ccccc1)Nc1cccc(-c2nc3cc4ccccc4cc3[nH]2)c1 | . | 17 | 6.3µM* | -18 | 26% | -6
CC1=C(C(=O)OC(C)C)C(c2cccnc2)C2=C(CC(C)(C)CC2=O)N1 (configuration not stated) | 5 | 5 | 28µM* | -8 | -13% | 16
COc1ccc(NC(=O)CN(C)C(=O)/C=C/c2ccc(S(=O)(=O)N3CCCCCC3)cc2)cc1 | -23 | 2 | -12% | -13 | -7% | 1
Clc1ccc2nnc(Cl)n2n1 | -183* | -220* | . | -7 | 3% | -2
Cc1cccc(/C=C/c2cccs2)n1 | . | . | -2% | . | . | .
CCOC(=O)c1ccc(N2CCN(c3ccccc3F)CC2)c(NC(=O)Nc2cccc(OC)c2)c1 | 6 | -3 | 25µM* | 1 | -1% | 0
CCCCCCCCN1C(=O)[C@H](CC(=O)NCCCC)C[C@@]2(C(=O)OC)CCCCC=C12 | . | . | -5% | . | . | .
O=C(NCc1ccco1)c1cnn2c1NC(c1ccccc1)CC2C(F)(F)F (configuration not stated) | 11 | -13 | 1% | 1 | -2% | -1
O=C(Nc1ccc(S(=O)(=O)NCc2ccccc2)cc1)C1CCCCC1 | -72* | 5 | 25µM* | 0 | -5% | 1
Clc1ccc(-c2cc3nc(NCc4cccc(Cl)c4)ccn3n2)cc1 | . | . | 5% | . | . | .
CCCCCCCCCCCCCCCC[n+]1ccc(CC(O)c2c(C)[nH]c3ccccc23)c2ccccc21 (configuration not stated) | . | . | -1% | . | . | .
SMILES | KCNH2 3.1 inh | KCNH2 WT inh | ClpP mod | TRPV1 potentiator | p53 reactivation | TRPV1 agonist
Cc1ccnc(NC(=O)CNC(=O)c2ccccc2Br)c1 | -1 | -71* | -5% | 5 | 22% | 0
O=C(Nc1ccc(Oc2ccccc2)cc1)c1ccc2sc([C@H]3C[C@H](O)[C@@H](CO)O3)nc2c1 | . | . | -21% | . | . | .
Cc1[nH]n(-c2ccc([N+](=O)[O-])cc2)c(=O)c1C=NCCN1CCN(C(=O)c2ccc(F)cc2)CC1 | -16 | 1 | -1% | -4 | 4% | 1
CCCC(C(=O)NCC1CCCO1)N(Cc1ccco1)C(=O)CNS(=O)(=O)c1ccccc1 (configuration not stated) | -1 | -18 | 25µM* | -9 | -3% | 7
Cc1cc(=O)oc2ccc(OC(C)C(=O)O)cc12 (configuration not stated) | -2 | 2 | 32µM* | 4 | 1% | -2
CC(C)(CO)NC(=O)C12CC3CC(CC(Br)(C3)C1)C2 | 2 | -3 | 20µM* | 6 | 2% | 4
Cn1c(SC(C(=O)Nc2ccc(F)cc2)c2ccccc2)nc2ccccc21 (configuration not stated) | -82* | -9 | 0% | -4 | 26% | 85*
Cc1ccc(C(=O)NC(NCc2ccccc2)C(Cl)(Cl)Cl)cc1 (configuration not stated) | 15 | 7 | 14µM* | -2 | 0% | 16
CCN(CC)c1cc2c(cc1F)c(=O)c(S(=O)(=O)c1ccccc1)cn2C | . | . | 5% | . | . | .
COCCNC(=S)N(C)[C@H]1C[C@H]2c3cc(Oc4ccccc4C)ccc3CCN2C(=O)[C@H]1[C@H](C)O | 0 | -6 | -6% | . | . | .
Cc1ccc2oc(C(=O)Nc3sc4c(c3C(=O)NCc3cccnc3)CCCC4)cc(=O)c2c1 | . | . | 1% | . | . | .
CCOC(=O)Nc1ccc(/C=C/c2ccnc3ccccc23)cc1 | . | . | -1% | . | . | .
COc1ccc(C2=Nc3ccc(Br)cc3C(c3ccccc3)N2CC(=O)NN)cc1 (configuration not stated) | -72* | -8 | 4% | -8 | 0% | 7
c1ccc(-c2cc3c(N4CCOCC4)ncnc3s2)cc1 | 21 | -6 | 28µM* | -11 | -5% | ?
COc1ccc(CCN(C)CC(O)COc2c(C)ccc(C)c2C)cc1OC (configuration not stated) | ? | . | -3% | -12 | -6% | 3
O=C(CCc1nc(-c2ccccc2)no1)NCCc1ccccc1 | -90* | -1 | 1% | 4 | 8% | 7
Cc1nc2oc3c(NCC4CCCO4)ncnc3c2c2c1COC(C)(C)C2 (configuration not stated) | -6 | -5 | -3% | -15 | 2% | 4
CC1CC[C@@]2(OC1)O[C@H]1CC3[C@@H]4C[C@@H](O)[C@@]5(O)C[C@@H](O)[C@H](O)C[C@]5(C)[C@H]4CC[C@]3(C)[C@H]1[C@@H]2C (some centres not stated) | 0 | -92* | . | 1 | -2% | 2
O=C(Nc1ccc(F)cc1)C(c1ccccc1OC(F)(F)F)N1CCN(c2cccc(C(F)(F)F)n2)CC1 (configuration not stated) | . | . | -25% | . | . | .
CCn1c(-c2ccco2)nc2ccccc21 | -8 | -8 | 32µM* | 0 | ? | -5
O=C(NCc1ccccc1)Nc1cccn(Cc2ccccc2)c1=O | 18 | -2 | 25µM* | -1 | ? | 24

Source: PubChem (National Center for Advancing Translational Sciences (NCATS))
